Compounds without any hit were thinned out: in the full panel of roughly 83,000, 20% have a hit.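 Cell lines were cultured in 96-well plates, exposed to a single compound concentration, and assessed for percent growth 48 hours later.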 Active and inactive are the calls of the source. How the source made its calls: active means growth percent below 10; inactive means the rest.
How the values were obtained:
Assay in all cases: NCI-60 one-dose screen, 48 h (100 = growth as untreated, 0 = no growth, -100 = all killed)
Details in all cases: 10 µM unless noted
[1] = system: SR leukemia
[2] = system: RPMI-8226 leukemia
[3] = system: OVCAR-8 ovarian
[4] = system: OVCAR-5 ovarian
[5] = system: OVCAR-4 ovarian
[6] = system: SK-OV-3 ovarian
[7] = system: IGROV1 ovarian
[8] = system: OVCAR-3 ovarian
[9] = system: HS 578T breast
[10] = system: NCI/ADR-RES ovarian
[11] = system: T-47D breast
[12] = system: BT-549 breast
[13] = system: MDA-MB-435 melanoma
[14] = system: SW-620 colon
[15] = system: MCF7 breast
[16] = system: HCT-116 colon
[17] = system: HCC-2998 colon
[18] = system: KM12 colon

Measured: growth

COc1cc2ncnc(Oc3ccc(NC(=O)Nc4ccc(C5(C#N)CCCC5)cc4)c4ccccc34)c2cc1OC
active: [3] 0.585% | [5] -1.26%
inactive: [1] 70.3% | [2] 58.8% | [4] 81% | [6] 40.7% | [7] 40% | [8] 52% | [9] 29.6% | [10] 72.2% | [11] 64.3% | [12] 86.5% | [13] 43.4% | [14] 53.9% | [15] 55.2% | [16] 30.8% | [17] 107% | [18] 43.7%

O=C(NNC(=O)c1ccc([N+](=O)[O-])cc1)c1ccc([N+](=O)[O-])cc1
inactive: [1] 99.1% | [2] 95.5% | [3] 112% | [4] 102% | [5] 93.8% | [6] 96.1% | [7] 112% | [8] 104% | [9] 104% | [10] 104% | [11] 92% | [12] 89.8% | [13] 101% | [14] 106% | [15] 90.4% | [16] 84.6% | [17] 104% | [18] 105%

C=C1C(=O)O[C@H]2[C@H]1CC/C(COC(=O)c1cc(OC)c(OC)c(OC)c1)=C\CC[C@@]1(C)O[C@@H]21
inactive: [5] 20.1% | [6] 97.6% | [9] 32.9% | [10] 10.9% | [17] 41.2% | [18] 54.5%
active: [1] -13.2% | [2] -36.2% | [3] -45.7% | [4] -12.4% | [7] -8.27% | [8] -69.8% | [11] -38.7% | [12] -42% | [13] -53% | [14] -49.5% | [15] -16.5% | [16] -84.8%

C=CC(C)(O)CCC1C(=C)CCC2C(C)(C)CCCC12C (stereo unspecified)
inactive: [1] 90.2% | [2] 102% | [3] 114% | [4] 106% | [5] 114% | [6] 94.1% | [7] 108% | [8] 105% | [9] 113% | [10] 101% | [11] 99.4% | [12] 111% | [13] 107% | [14] 111% | [15] 92.7% | [16] 107% | [17] 99.5% | [18] 99.8%

COc1ccc(/C=N/C2=NNC(C)(c3ccccc3O)N2C(Cc2c[nH]c3ccccc23)C(=O)O)cc1 (stereo unspecified)
active: [1] 6.53% | [2] -15.2% | [13] 3.69%
inactive: [3] 17.1% | [4] 69.4% | [5] 33.3% | [6] 46.8% | [7] 16.7% | [8] 30% | [9] 51.7% | [10] 34.9% | [11] 12.9% | [12] 21.6% | [14] 17.2% | [15] 13.1% | [16] 10.8% | [17] 47.7% | [18] 13.1%

Nc1ncc(-c2ccc3ncnc(Nc4cncc(Cl)c4)c3c2)cn1
inactive: [1] 73.8% | [2] 50.1% | [3] 76.8% | [4] 52% | [5] 66.8% | [6] 46.5% | [8] 59.9% | [9] 61.6% | [10] 82.2% | [12] 64.2% | [13] 75.1% | [14] 95.8% | [15] 37.8% | [16] 82.4% | [17] 79.7% | [18] 82.5%
active: [7] 7.85% | [11] -7.28%

Nc1nc(Cl)c2c(C(F)(F)F)cn(CC3CCNCC3)c2n1
active: [1] -38.7% | [3] -16.3% | [7] -62.8%
inactive: [2] 83.7% | [4] 110% | [5] 101% | [6] 107% | [8] 94.7% | [9] 88.7% | [10] 109% | [11] 104% | [12] 103% | [13] 76.5% | [14] 22.4% | [15] 103% | [16] 48.3% | [17] 78.9% | [18] 101%

CC(/C=C/C=C(\C)[C@H](O)[C@H](C)C(=O)O[C@H]1C[C@H](C)C=C2C=C[C@@]3(C)O[C@@H](O)CC(=O)[C@]3(C)[C@H]21)=C\C=C\C(=O)O
active: [1] 1.43% | [6] 2.67% | [7] 5.48% | [8] 2.71% | [9] -3.26% | [11] -12.3% | [12] -21.5% | [13] 8.57% | [14] 9.52% | [15] 3.12% | [16] 2.2% | [17] 7.5% | [18] 0.481%
inactive: [2] 27.6% | [3] 21.6% | [4] 18.6% | [5] 23% | [10] 53.8%

Fc1cccc(F)c1C#Cc1ccc2cccnc2c1
inactive: [1] 75.4% | [2] 70.2% | [3] 87.3% | [4] 136% | [5] 75.1% | [6] 95.7% | [7] 56.3% | [8] 83.5% | [9] 91.6% | [10] 90.8% | [11] 22.3% | [12] 95.6% | [13] 107% | [14] 90.5% | [15] 14.8% | [16] 74.6% | [17] 68.6% | [18] 79.1%

COc1ccc(C(=O)NC(=O)Nc2ccc3c(c2)NC(=O)/C3=C\c2[nH]c(C)c(C(=O)O)c2C)cc1
inactive: [1] 34.3% | [2] 83.2% | [3] 39.9% | [4] 121% | [5] 93% | [6] 118% | [7] 75.4% | [8] 52.7% | [9] 46.8% | [10] 99.1% | [11] 45.3% | [12] 89% | [13] 85.2% | [14] 52.6% | [15] 75% | [16] 48.1% | [17] 97.7% | [18] 17.8%

CNCCCOc1c(Br)cc(CCNC(=O)/C(Cc2ccc(OC)c(Br)c2)=N/O)cc1Br
inactive: [3] 73.2% | [4] 86.7% | [5] 27.9% | [6] 63.4% | [7] 49.5% | [8] 65.5% | [9] 37.6% | [10] 81.3% | [11] 54.7% | [12] 56.8% | [13] 41% | [14] 41% | [15] 19% | [16] 19.8% | [17] 46% | [18] 42.1%
active: [1] -30.7% | [2] 8.44%

Cc1ccc(-c2cc(-c3nnc(SCC(=O)c4ccccc4)o3)c3ccccc3n2)cc1
inactive: [1] 77.4% | [2] 106% | [3] 100% | [4] 92% | [5] 86% | [6] 106% | [7] 94.1% | [8] 97.7% | [9] 101% | [10] 91.9% | [11] 93% | [12] 93.4% | [13] 93.5% | [14] 101% | [15] 91.2% | [16] 99% | [17] 99.6% | [18] 94.1%

Nc1ncnc2c1c(-c1ccc(Oc3ccccc3)cc1)nn2C[C@H]1SSC[C@@H]1O
active: [1] -49.4% | [6] 1.91% | [8] -62.4% | [11] -20.3% | [13] -92.9%
inactive: [2] 46.2% | [3] 79.4% | [4] 82.1% | [5] 47.2% | [7] 22% | [9] 68.3% | [10] 76.5% | [12] 78.1% | [14] 51.1% | [15] 14.5% | [16] 13% | [17] 72.1% | [18] 32.6%

CN1C(=O)C2(SCC(C(=O)NCC(=O)OC(C)(C)C)N2C(=O)C2CCCCC2)c2ccccc21 (stereo unspecified)
inactive: [1] 110% | [2] 90.5% | [3] 96% | [4] 104% | [5] 100% | [6] 99.8% | [7] 101% | [8] 107% | [9] 97.5% | [10] 97.7% | [11] 82.9% | [12] 109% | [13] 104% | [14] 98.7% | [15] 97.9% | [16] 96.3% | [17] 106% | [18] 101%

COC(=O)/C=C/C(=O)c1cc(C)cc(C)c1O
inactive: [1] 90% | [2] 104% | [3] 111% | [4] 98.9% | [5] 101% | [6] 104% | [7] 106% | [8] 102% | [9] 112% | [10] 99.5% | [11] 100% | [12] 103% | [13] 103% | [14] 110% | [15] 95.5% | [16] 106% | [17] 96.7% | [18] 99.1%

Cc1cc(N2CCOCC2)nc(N(CCNc2ccnc3cc(Cl)ccc23)Cc2ccco2)n1
inactive: [3] 34.6% | [4] 101% | [5] 37.2% | [6] 91.1% | [7] 40.7% | [9] 64% | [10] 50.8% | [12] 30.2% | [13] 26.6% | [14] 50.5% | [15] 40.6% | [16] 14.5% | [17] 62.9% | [18] 44.8%
active: [1] -22.6% | [2] -21.6% | [8] -64.3% | [11] -6.08%

O=S(=O)(O)c1ccc(F)cc1
inactive: [1] 101% | [2] 100% | [3] 116% | [4] 111% | [5] 105% | [6] 102% | [7] 98.8% | [8] 106% | [9] 102% | [10] 104% | [11] 98.7% | [12] 101% | [13] 108% | [14] 103% | [15] 97.8% | [16] 99% | [17] 105% | [18] 101%

From PubChem BioAssay (NCI)
